Laboratory results: ChEMBL document CHEMBL1961873, “Compounds: GSK PKIS; Assays: Nanosyn kinase panel” (2012)

Columns and labels:
[1] = target: MAP/microtubule affinity-regulating kinase 3 (Homo sapiens) (UniProt P27448); conditions: at 1 µM;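 also: reported values are averaged percent inhibition of MARK3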
[2] = target: T1, MAP/microtubule affinity-regulating kinase 4 (Homo sapiens) (UniProt Q96L34); conditions: at 0.1 µM
T1 sequence (whole entry): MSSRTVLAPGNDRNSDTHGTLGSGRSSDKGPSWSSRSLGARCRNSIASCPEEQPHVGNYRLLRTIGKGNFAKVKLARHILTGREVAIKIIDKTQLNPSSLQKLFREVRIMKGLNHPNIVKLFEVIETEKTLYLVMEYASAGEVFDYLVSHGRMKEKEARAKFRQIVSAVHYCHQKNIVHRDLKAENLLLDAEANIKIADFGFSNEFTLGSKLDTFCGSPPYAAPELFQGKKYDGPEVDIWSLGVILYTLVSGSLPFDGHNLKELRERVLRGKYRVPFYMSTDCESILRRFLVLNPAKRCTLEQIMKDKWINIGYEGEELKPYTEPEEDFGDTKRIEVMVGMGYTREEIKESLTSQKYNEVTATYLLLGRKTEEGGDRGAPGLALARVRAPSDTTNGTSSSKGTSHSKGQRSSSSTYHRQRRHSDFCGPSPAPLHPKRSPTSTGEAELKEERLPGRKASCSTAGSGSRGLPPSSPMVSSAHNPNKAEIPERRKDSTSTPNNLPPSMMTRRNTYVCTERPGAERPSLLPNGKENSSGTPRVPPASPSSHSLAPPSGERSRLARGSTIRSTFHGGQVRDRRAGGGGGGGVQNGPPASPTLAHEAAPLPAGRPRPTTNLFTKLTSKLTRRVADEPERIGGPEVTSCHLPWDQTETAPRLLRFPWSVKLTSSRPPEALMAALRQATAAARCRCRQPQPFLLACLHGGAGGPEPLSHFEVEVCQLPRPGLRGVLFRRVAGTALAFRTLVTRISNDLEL

[3] = target: T1, MAP/microtubule affinity-regulating kinase 4 (Homo sapiens); conditions: at 1 µM
[4] = target: Maternal embryonic leucine zipper kinase (Homo sapiens) (UniProt Q14680); conditions: at 0.1 µM
Maternal embryonic leucine zipper kinase (Homo sapiens), sequence (Q14680 whole entry, looked up): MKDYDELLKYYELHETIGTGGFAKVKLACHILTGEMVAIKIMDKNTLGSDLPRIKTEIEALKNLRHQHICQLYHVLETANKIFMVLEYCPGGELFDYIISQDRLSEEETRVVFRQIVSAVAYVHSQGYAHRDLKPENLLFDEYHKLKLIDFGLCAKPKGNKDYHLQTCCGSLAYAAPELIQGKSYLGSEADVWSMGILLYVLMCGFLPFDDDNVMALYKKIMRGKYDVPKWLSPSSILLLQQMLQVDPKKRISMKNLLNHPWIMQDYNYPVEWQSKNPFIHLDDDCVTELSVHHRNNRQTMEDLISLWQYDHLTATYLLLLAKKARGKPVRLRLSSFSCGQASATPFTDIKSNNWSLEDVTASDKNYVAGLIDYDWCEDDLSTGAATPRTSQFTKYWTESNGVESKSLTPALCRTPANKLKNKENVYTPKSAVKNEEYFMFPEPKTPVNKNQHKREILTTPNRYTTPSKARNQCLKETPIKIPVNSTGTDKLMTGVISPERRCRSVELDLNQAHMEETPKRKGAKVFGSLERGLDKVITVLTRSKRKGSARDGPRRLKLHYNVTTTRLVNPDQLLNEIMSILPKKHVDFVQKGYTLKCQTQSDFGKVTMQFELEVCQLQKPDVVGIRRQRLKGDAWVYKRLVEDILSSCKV

[5] = target: Maternal embryonic leucine zipper kinase (Homo sapiens) (UniProt Q14680); conditions: at 1 µM
[6] = target: MAP kinase-interacting serine/threonine-protein kinase 1 (Homo sapiens) (UniProt Q9BUB5); conditions: at 0.1 µM
MAP kinase-interacting serine/threonine-protein kinase 1 (Homo sapiens), sequence (Q9BUB5 whole entry, looked up): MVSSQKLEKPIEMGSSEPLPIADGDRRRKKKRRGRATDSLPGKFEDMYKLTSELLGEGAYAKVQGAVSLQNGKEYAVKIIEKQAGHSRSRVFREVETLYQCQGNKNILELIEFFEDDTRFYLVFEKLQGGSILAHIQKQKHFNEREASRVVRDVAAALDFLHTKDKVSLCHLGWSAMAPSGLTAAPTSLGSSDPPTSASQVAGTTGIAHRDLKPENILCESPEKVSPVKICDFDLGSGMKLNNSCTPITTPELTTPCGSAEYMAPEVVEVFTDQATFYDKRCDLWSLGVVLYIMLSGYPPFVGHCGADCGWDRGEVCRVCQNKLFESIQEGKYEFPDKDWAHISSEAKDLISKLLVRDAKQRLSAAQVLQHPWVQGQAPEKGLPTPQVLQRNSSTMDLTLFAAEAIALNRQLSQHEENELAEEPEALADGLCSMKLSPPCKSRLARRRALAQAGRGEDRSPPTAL

[7] = target: MAP kinase-interacting serine/threonine-protein kinase 1 (Homo sapiens) (UniProt Q9BUB5); conditions: at 1 µM
[8] = target: MAP kinase-interacting serine/threonine-protein kinase 2 (Homo sapiens) (UniProt Q9HBH9); conditions: at 0.1 µM
MAP kinase-interacting serine/threonine-protein kinase 2 (Homo sapiens), sequence (Q9HBH9 whole entry, looked up): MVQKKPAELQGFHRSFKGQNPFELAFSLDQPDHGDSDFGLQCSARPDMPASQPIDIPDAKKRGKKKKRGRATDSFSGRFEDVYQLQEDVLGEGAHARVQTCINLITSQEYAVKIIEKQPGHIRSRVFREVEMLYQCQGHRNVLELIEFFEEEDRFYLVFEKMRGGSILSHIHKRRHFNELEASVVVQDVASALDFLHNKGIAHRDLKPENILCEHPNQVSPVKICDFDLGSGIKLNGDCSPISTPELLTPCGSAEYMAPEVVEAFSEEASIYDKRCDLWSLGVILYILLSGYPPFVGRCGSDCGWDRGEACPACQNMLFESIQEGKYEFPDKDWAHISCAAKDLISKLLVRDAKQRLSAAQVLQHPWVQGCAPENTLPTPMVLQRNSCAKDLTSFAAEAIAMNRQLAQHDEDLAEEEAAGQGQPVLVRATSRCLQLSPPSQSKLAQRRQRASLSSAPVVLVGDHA

[9] = target: MAP kinase-interacting serine/threonine-protein kinase 2 (Homo sapiens) (UniProt Q9HBH9); conditions: at 1 µM
[10] = target: Serine/threonine-protein kinase MARK2 (Homo sapiens) (UniProt Q7KZI7); conditions: at 0.1 µM
Serine/threonine-protein kinase MARK2 (Homo sapiens), sequence (Q7KZI7 whole entry, the tested form may be a part): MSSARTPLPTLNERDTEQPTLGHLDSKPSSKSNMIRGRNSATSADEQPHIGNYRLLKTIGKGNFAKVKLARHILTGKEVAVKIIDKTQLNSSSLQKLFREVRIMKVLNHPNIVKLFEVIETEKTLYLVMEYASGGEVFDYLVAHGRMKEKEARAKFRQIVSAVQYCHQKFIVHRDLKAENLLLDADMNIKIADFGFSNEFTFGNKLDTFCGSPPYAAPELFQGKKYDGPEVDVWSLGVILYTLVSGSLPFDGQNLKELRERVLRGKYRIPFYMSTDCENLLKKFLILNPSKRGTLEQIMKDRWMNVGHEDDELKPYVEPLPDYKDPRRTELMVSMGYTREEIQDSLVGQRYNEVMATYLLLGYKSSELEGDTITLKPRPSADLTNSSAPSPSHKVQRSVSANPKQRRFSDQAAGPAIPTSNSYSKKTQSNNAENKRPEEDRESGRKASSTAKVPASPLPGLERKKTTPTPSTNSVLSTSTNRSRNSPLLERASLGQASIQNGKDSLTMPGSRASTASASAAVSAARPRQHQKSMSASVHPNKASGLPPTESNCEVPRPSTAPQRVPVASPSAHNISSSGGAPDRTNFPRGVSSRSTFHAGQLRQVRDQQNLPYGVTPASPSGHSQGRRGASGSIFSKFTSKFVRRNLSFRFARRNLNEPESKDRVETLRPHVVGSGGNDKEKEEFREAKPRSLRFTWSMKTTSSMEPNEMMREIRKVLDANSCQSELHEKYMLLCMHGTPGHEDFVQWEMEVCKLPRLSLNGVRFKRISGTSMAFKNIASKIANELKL

[11] = target: Serine/threonine-protein kinase MARK2 (Homo sapiens) (UniProt Q7KZI7); conditions: at 1 µM
[12] = target: PAS domain-containing serine/threonine-protein kinase (Homo sapiens) (UniProt Q96RG2); conditions: at 0.1 µM
PAS domain-containing serine/threonine-protein kinase (Homo sapiens), sequence (Q96RG2 whole entry, the tested form may be a part, canonical isoform): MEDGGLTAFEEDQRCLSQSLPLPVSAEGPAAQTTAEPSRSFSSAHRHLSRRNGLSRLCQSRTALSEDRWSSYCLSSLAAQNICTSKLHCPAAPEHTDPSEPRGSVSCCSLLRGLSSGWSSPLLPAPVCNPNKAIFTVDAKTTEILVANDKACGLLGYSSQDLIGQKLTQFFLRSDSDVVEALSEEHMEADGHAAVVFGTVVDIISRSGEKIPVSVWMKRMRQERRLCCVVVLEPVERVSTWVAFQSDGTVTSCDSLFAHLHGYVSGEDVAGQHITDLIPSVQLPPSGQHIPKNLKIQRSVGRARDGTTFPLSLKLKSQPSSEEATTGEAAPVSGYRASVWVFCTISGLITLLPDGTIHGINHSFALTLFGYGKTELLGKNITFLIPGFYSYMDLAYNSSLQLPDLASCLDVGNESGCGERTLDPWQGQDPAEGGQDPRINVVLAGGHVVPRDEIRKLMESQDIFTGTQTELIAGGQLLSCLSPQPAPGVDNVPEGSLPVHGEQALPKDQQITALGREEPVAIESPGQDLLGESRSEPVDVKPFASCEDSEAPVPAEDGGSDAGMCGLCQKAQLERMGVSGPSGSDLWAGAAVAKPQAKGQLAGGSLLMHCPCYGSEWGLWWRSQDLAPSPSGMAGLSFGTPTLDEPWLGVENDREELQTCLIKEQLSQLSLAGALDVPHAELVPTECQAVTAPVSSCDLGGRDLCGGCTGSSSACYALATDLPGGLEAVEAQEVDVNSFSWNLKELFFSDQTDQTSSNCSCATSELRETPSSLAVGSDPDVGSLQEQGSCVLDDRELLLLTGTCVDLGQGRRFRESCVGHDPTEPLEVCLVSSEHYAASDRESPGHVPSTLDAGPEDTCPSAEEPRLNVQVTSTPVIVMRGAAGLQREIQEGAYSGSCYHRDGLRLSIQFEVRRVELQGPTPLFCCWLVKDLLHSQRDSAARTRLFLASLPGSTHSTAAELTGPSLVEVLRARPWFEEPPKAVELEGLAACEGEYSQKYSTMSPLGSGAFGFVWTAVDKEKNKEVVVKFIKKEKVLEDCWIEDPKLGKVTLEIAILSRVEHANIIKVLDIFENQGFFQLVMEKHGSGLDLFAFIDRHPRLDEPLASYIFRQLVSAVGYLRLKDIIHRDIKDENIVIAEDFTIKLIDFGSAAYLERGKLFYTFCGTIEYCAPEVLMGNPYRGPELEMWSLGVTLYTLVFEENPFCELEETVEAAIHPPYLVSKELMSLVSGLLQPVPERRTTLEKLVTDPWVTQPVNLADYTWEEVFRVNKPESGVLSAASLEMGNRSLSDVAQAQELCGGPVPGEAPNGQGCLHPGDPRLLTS

[13] = target: PAS domain-containing serine/threonine-protein kinase (Homo sapiens) (UniProt Q96RG2); conditions: at 1 µM
[14] = target: Phosphorylase b kinase gamma catalytic chain, skeletal muscle/heart isoform (Homo sapiens) (UniProt Q16816); conditions: at 0.1 µM
[15] = target: Phosphorylase b kinase gamma catalytic chain, skeletal muscle/heart isoform (Homo sapiens) (UniProt Q16816); conditions: at 1 µM
[16] = target: T2, Phosphorylase b kinase gamma catalytic chain, liver/testis isoform (Homo sapiens) (UniProt P15735); conditions: at 0.1 µM
T2 sequence (whole entry): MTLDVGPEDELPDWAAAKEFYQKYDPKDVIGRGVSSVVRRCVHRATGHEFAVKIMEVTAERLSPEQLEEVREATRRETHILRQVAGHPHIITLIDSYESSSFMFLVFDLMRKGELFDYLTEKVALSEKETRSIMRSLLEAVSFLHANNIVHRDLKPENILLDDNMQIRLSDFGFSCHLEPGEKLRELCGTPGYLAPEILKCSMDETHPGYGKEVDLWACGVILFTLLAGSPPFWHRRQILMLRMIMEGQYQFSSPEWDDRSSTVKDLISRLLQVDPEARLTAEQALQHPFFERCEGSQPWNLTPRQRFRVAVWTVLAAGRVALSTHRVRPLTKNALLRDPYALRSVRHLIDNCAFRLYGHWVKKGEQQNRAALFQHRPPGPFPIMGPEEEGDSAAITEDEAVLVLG

[17] = target: T2, Phosphorylase b kinase gamma catalytic chain, liver/testis isoform (Homo sapiens); conditions: at 1 µM
[18] = target: Serine/threonine-protein kinase pim-1 (Homo sapiens) (UniProt P11309); conditions: at 0.1 µM
[19] = target: Serine/threonine-protein kinase pim-1 (Homo sapiens) (UniProt P11309); conditions: at 1 µM
[20] = target: Serine/threonine-protein kinase pim-2 (Homo sapiens) (UniProt Q9P1W9); conditions: at 0.1 µM;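 also: reported value is the mean percent inhibition of PIM2, measured in the GSK PKIS kinase inhibitor set screen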
Serine/threonine-protein kinase pim-2 (Homo sapiens), sequence (Q9P1W9 whole entry, looked up): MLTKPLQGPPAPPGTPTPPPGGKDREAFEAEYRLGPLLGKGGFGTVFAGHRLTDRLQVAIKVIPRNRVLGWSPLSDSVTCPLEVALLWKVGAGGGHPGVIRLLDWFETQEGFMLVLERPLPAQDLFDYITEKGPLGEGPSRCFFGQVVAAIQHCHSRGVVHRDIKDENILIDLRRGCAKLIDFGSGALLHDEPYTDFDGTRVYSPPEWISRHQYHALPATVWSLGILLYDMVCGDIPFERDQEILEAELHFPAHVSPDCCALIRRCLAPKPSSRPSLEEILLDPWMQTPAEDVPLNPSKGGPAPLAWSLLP

MAP/microtubule affinity-regulating kinase 3 (Homo sapiens), sequence (P27448 whole entry, looked up): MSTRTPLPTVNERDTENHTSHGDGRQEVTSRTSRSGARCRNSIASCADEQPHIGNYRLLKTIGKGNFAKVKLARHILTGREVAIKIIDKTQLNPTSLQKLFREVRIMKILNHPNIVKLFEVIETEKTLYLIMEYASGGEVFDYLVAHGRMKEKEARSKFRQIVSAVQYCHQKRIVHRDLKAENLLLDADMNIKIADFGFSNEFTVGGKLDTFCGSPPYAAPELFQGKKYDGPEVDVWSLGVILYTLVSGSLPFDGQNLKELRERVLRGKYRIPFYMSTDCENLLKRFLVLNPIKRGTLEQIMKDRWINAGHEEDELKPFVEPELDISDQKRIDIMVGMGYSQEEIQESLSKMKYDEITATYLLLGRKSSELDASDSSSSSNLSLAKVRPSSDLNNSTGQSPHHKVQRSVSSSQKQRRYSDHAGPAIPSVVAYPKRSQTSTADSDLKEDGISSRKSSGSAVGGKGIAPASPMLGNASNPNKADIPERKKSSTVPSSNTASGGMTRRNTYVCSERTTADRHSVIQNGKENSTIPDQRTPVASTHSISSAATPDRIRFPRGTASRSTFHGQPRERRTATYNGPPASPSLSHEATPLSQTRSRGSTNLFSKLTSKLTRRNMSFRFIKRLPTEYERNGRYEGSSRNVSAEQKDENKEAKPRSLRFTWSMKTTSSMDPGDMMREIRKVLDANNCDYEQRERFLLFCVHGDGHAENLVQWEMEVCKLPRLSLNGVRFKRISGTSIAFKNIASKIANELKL

| SMILES | inhibition [1] | inhibition [2] | inhibition [3] | inhibition [4] | inhibition [5] | inhibition [6] | inhibition [7] | inhibition [8] | inhibition [9] | inhibition [10] | inhibition [11] | inhibition [12] | inhibition [13] | inhibition [14] | inhibition [15] | inhibition [16] | inhibition [17] | inhibition [18] | inhibition [19] | inhibition [20] |
| --- | --- | --- | --- | --- | --- | --- | --- | --- | --- | --- | --- | --- | --- | --- | --- | --- | --- | --- | --- | --- |
| O=C1NC(=O)C(c2cccc(Cl)c2)=C1Nc1ccc(O)c(Cl)c1 | 18.6% | 2.36% | 17.3% | 0.77% | 6.85% | 0.35% | 7.25% | 0.54% | 1.96% | 0.55% | 16.3% | 1.02% | 0.49% | 2.04% | 6.07% | 1.35% | -1.03% | 1.35% | 3.87% | 0.87% |
| O=C1NC(=O)C(c2ccccc2Cl)=C1Nc1cccc(O)c1 | 13.6% | 0.9% | 8.27% | 1.6% | 4.56% | 0.62% | 2.78% | 0.71% | 0.58% | 1.47% | 8.31% | 0.42% | -0.94% | 1.1% | 1.82% | 3.35% | 0.71% | 1.24% | 1.62% | -0.21% |
| COc1ccc(COc2ccc(Cc3cnc(N)nc3N)cc2OC)cc1 | 2.06% | 2.83% | 1.47% | 0.82% | -1.43% | 10.8% | 0.82% | 3.14% | 0.25% | 1.26% | 3.13% | 1.77% | 0.54% | -0.96% | 1.56% | 1.58% | -1.66% | 1.34% | 0.49% | 2.71% |
| CCn1c(-c2nonc2N)nc2cncc(C(=O)N3CC[C@H](N)C3)c21 | 4.57% | 2.19% | 4.51% | 14.8% | 60.6% | 3.74% | 9.55% | 2.07% | 10.8% | 1.6% | 7.14% | 0.29% | 22.9% | 6.12% | 6.32% | 6.67% | 5.58% | 74.1% | 94.2% | 9.73% |
| COc1cc2ncn(-c3cc(OCc4ccccc4C(F)(F)F)c(C(N)=O)s3)c2cc1OC | 21.5% | 5.05% | 18.4% | 5.92% | 10.3% | 2.99% | 7.06% | 2.21% | 7.89% | 2.29% | 12.2% | -0.15% | 0.3% | 6.17% | 8.75% | 5.36% | 6.56% | -0.79% | 2.8% | -3.6% |
| CS(=O)(=O)CCNCc1nc(-c2ccc3ncnc(Nc4ccc(F)c(Cl)c4)c3c2)cs1 | -1.39% | -0.14% | 0.31% | -1.18% | 3.48% | 10.6% | 50.4% | 13.4% | 55.7% | -0.48% | 0.61% | 1% | 0.68% | 1.09% | 4.69% | 3.04% | 3.64% | 1.43% | 9.19% | -0.24% |
| COc1ccc(-c2coc3ncnc(N)c23)cc1 | -0.28% | 3.62% | 2.28% | 4.21% | 5.33% | 2.45% | 4.3% | 0.67% | 0.83% | 0.91% | 2.28% | -0.15% | -1.42% | 3.44% | 6.53% | 4.41% | 2.09% | 1.29% | 1.42% | 0.43% |
| CCn1c(-c2nonc2N)nc2cncc(C(=O)N3CCNCC3)c21 | 7.99% | 2.3% | 1.48% | 6.1% | 9.51% | 2.42% | 2.99% | 1.78% | 0.78% | 2.18% | 2.03% | -1.71% | -0.89% | 3.09% | 4.51% | 8.34% | 7.28% | 0.31% | 2.05% | -0.98% |
| CC1=C(C(=O)Nc2ccc3[nH]ncc3c2)C(c2ccc3ccccc3c2)CC(=O)N1 (stereo not given) | 4.13% | 0.19% | 1.73% | 3.7% | 6.22% | 3.03% | 5.77% | 1.21% | 3.81% | -0.71% | 0.34% | -0.4% | -1.53% | 2.21% | 1.29% | 2.37% | 1.22% | 0.24% | -0.93% | 0.51% |
| CC(=O)Nc1cccc(C#Cc2cncnc2Nc2ccc(OCc3cccc(F)c3)c(Cl)c2)n1 | 3.05% | 0.52% | 0.84% | -2.29% | -2.61% | 0.9% | 18.7% | 3.48% | 14.3% | 1.78% | -0.36% | 1.79% | 6.21% | 1.84% | 3.66% | 0.59% | 6.86% | 1.5% | 0.89% | 0.58% |
| Nc1nc(-c2ccc3c(c2)C(=Cc2cc(Br)c(O)c(Br)c2)C(=O)N3)cs1 | -2.49% | 0.78% | 1.73% | 0.07% | 5.36% | -1.04% | 7.91% | 0.49% | 10.6% | 0% | 0.67% | -0.9% | -1.85% | 3.78% | 5.21% | -3.21% | -2.57% | 3.74% | 25.6% | 10.8% |
| CCc1cccc(NC(=O)Nc2ccc(Oc3ccc4nc(NC(=O)OC)[nH]c4c3)cc2)c1 | 3.47% | -0.22% | -1.15% | -0.95% | 2.29% | 5.71% | 15.8% | 4.24% | 12.2% | 2.55% | -0.89% | 1.41% | 1.44% | -0.84% | 2.94% | 3.07% | 3.57% | 1.27% | 0.49% | -0.87% |
| COc1cc(C=NNc2ncnc3c2cnn3-c2ccccc2)ccc1O | 18.2% | 1.61% | 11.3% | 6.74% | 43.8% | 12.1% | 49.9% | 13.7% | 52% | -0.32% | 6.47% | 0.58% | -3.11% | 2.48% | 11.3% | 3.34% | 2% | 1.39% | 1.57% | -0.02% |
